Assay results: the supplement of paper PMC8728848
Shown is part of a subset that was picked to be rich in the strongest signals.

Key:
Experiment in all cases: glycan array binding signal (z-score within array); higher = stronger binding
Conditions in all cases: glycan notation: IUPAC condensed, linker removed
[1] = molecular target: GlcNAc(a1-4)Gal(b1-4)GalNAc
Outline: (§1)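 The Consortium for Functional Glycomics database supplied 3228 glycan arrays, of which those lacking an available protein sequence were dropped. The binding signal, a within-array Z-score, was averaged across arrays of the same protein sequence and across linkers. Negative scores can be read as non-binding.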

[2] = molecular target: GlcNAc(a1-4)Gal(b1-4)GlcNAc(b1-3)Gal(b1-4)GlcNAc(b1-3)Gal(b1-4)GlcNAc
Outline: as §1

[3] = molecular target: GlcNAc(b1-2)[GlcNAc(b1-4)]Man(a1-3)[GlcNAc(b1-4)][GlcNAc(b1-2)[GlcNAc(b1-6)]Man(a1-6)]Man(b1-4)GlcNAc(b1-4)[Fuc(a1-6)]GlcNAc
Outline: as §1

[4] = molecular target: GlcNAc(b1-2)[GlcNAc(b1-6)]Man(a1-6)[GlcNAc(b1-2)Man(a1-3)]Man(b1-4)GlcNAc(b1-4)[Fuc(a1-6)]GlcNAc
Outline: as §1

[5] = molecular target: GlcNAc(b1-3)Gal(b1-4)GlcNAc(b1-3)Gal(b1-4)GlcNAc
Outline: as §1

[6] = molecular target: GlcNAc(b1-3)Gal(b1-4)GlcNAc(b1-3)Gal(b1-4)GlcNAc(b1-2)Man(a1-3)[GlcNAc(b1-3)Gal(b1-4)GlcNAc(b1-3)Gal(b1-4)GlcNAc(b1-2)Man(a1-6)]Man(b1-4)GlcNAc(b1-4)[Fuc(a1-6)]GlcNAc
Outline: as §1

[7] = molecular target: GlcNAc(b1-3)Gal(b1-4)GlcNAc(b1-3)Gal(b1-4)GlcNAc(b1-2)[GlcNAc(b1-3)Gal(b1-4)GlcNAc(b1-3)Gal(b1-4)GlcNAc(b1-6)]Man(a1-6)[GlcNAc(b1-3)Gal(b1-4)GlcNAc(b1-3)Gal(b1-4)GlcNAc(b1-2)Man(a1-3)]Man(b1-4)GlcNAc(b1-4)[Fuc(a1-6)]GlcNAc
Outline: as §1

[8] = molecular target: GlcNAc(b1-4)GlcNAc(b1-4)GlcNAc(b1-4)GlcNAc(b1-4)GlcNAc
Outline: as §1

[9] = molecular target: Man(a1-2)Man(a1-3)[Man(a1-2)Man(a1-6)]Man
Outline: as §1

[10] = molecular target: Man(a1-2)Man(a1-3)[Man(a1-2)Man(a1-6)]Man(a1-6)[Man(a1-2)Man(a1-2)Man(a1-3)]Man
Outline: as §1

[11] = molecular target: Man(a1-3)[Man(a1-6)]Man(a1-6)[Man(a1-2)Man(a1-3)]Man(b1-4)GlcNAc(b1-4)GlcNAc
Outline: as §1

[12] = molecular target: Man(a1-3)[Man(a1-6)]Man(a1-6)[Man(a1-3)]Man
Outline: as §1

Man(a1-6)Man = molecular target: Man(a1-6)Man
Outline: as §1

[13] = molecular target: Neu5Ac(a2-3)Gal(b1-4)GlcNAc(b1-3)Gal(b1-4)GlcNAc(b1-3)Gal(b1-4)GlcNAc(b1-2)Man(a1-3)[Neu5Ac(a2-3)Gal(b1-4)GlcNAc(b1-3)Gal(b1-4)GlcNAc(b1-3)Gal(b1-4)GlcNAc(b1-2)Man(a1-6)]GalNAc
Outline: as §1

[14] = molecular target: Neu5Ac(a2-3)Gal(b1-4)GlcNAc(b1-3)Gal(b1-4)GlcNAc(b1-3)[Neu5Ac(a2-3)Gal(b1-4)GlcNAc(b1-3)Gal(b1-4)GlcNAc(b1-6)]GalNAc
Outline: as §1

[15] = molecular target: Neu5Ac(a2-3)Gal(b1-4)GlcNAc(b1-3)[Neu5Ac(a2-3)Gal(b1-4)GlcNAc(b1-6)]GalNAc
Outline: as §1

[16] = molecular target: Neu5Ac(a2-3)Gal(b1-4)GlcNAc(b1-6)[Gal(b1-3)]GalNAc
Outline: as §1

[17] = molecular target: Neu5Ac(a2-3)Gal(b1-4)[Fuc(a1-3)]GlcNAc(b1-2)Man
Outline: as §1

[18] = molecular target: Neu5Ac(a2-6)Gal(b1-3)GlcNAc(b1-3)[Gal(b1-4)GlcNAc(b1-6)]Gal(b1-4)Glc
Outline: as §1

[19] = molecular target: Neu5Ac(a2-6)Gal(b1-4)GlcNAc
Outline: as §1

[20] = molecular target: Neu5Ac(a2-6)Gal(b1-4)GlcNAc(b1-2)Man(a1-6)Man(b1-4)GlcNAc(b1-4)GlcNAc
Outline: as §1

[21] = molecular target: Neu5Ac(a2-6)Gal(b1-4)GlcNAc(b1-3)Gal(b1-4)GlcNAc(b1-3)[Neu5Ac(a2-6)Gal(b1-4)GlcNAc(b1-3)Gal(b1-4)GlcNAc(b1-6)]GalNAc
Outline: as §1

[22] = molecular target: Neu5Ac(a2-6)Gal(b1-4)GlcNAc(b1-3)Gal(b1-4)GlcNAc(b1-6)[Gal(b1-3)]GalNAc
Outline: as §1

[23] = molecular target: Neu5Ac(a2-6)Gal(b1-4)GlcNAc(b1-6)[Gal(b1-3)GlcNAc(b1-3)]Gal(b1-4)Glc
Outline: as §1

Neu5Ac(a2-6)GalNAc = molecular target: Neu5Ac(a2-6)GalNAc
Outline: as §1

[24] = molecular target: Neu5Ac(a2-6)GalNAc(b1-4)GlcNAc
Outline: as §1

[25] = molecular target: Neu5Ac(a2-6)GalNAc(b1-4)GlcNAc6S
Outline: as §1

[26] = molecular target: Neu5Ac(a2-6)GlcNAc(b1-4)GlcNAc
Outline: as §1

[27] = molecular target: Neu5Ac(a2-8)Neu5Ac(a2-3)Gal(b1-4)Glc
Outline: as §1

B1: Aap brpt (Staphylococcus epidermidis) (protein)
chain: VDGDPITSTEEIPFDKKREFDPNLAPGTEKVVQKGEPGTKTITTPTTKNPLTGEKVGEGEPTEKITKQPVDEIVHYGGEEIKTGHKDEFDPNAPKGSQTTQPGKPGVKNPDTGEVVTPPVDDVTKYGPVDGDPITSTEEIPFDKKREFDPNLAPGTEKVVQKGEPGTKTITTPTTKNPLTGEKVGEGEPTEKITKQPVDEIVHYGGEEIKPGHKDEFDPNAPKGSQEDVPGKPGVKNPDTGEVVTPPVDDVTKYGPVDGDSITSTEEIPFDKKREFDPNLAPGTEKVVQKGEPGTKTITTPTTKNPLTGEKVGEGEPTEKITKQPVDEIVHYGGEQIPQGHKDEFDPNAPVDSKTEVPGKPGVKNPDTGEVVTPPVDDVTKYGPVDGDSITSTEEIPFDKKREFDPNLAPGTEKVVQKGEPGTKTITTPTTKNPLTGEKVGEGKSTEKVTKQPVDEIVEYGPTK
[1]
  glycan array binding signal (z-score): -1.15
[2]
  glycan array binding signal (z-score): 0.541
[3]
  glycan array binding signal (z-score): 0.314
[4]
  glycan array binding signal (z-score): -0.222
[5]
  glycan array binding signal (z-score): -0.363
[6]
  glycan array binding signal (z-score): 2.65
[7]
  glycan array binding signal (z-score): 3.02
[8]
  glycan array binding signal (z-score): -1.51
[9]
  glycan array binding signal (z-score): -0.923
[10]
  glycan array binding signal (z-score): 2.59
[11]
  glycan array binding signal (z-score): 2.29
[12]
  glycan array binding signal (z-score): -1
Man(a1-6)Man
  glycan array binding signal (z-score): 1.21
[13]
  glycan array binding signal (z-score): 1.19
[14]
  glycan array binding signal (z-score): 0.565
[15]
  glycan array binding signal (z-score): 0.328
[16]
  glycan array binding signal (z-score): -0.96
[17]
  glycan array binding signal (z-score): 0.096
[18]
  glycan array binding signal (z-score): -0.86
[19]
  glycan array binding signal (z-score): -0.403
[20]
  glycan array binding signal (z-score): -0.15
[21]
  glycan array binding signal (z-score): 2.85
[22]
  glycan array binding signal (z-score): 2.73
[23]
  glycan array binding signal (z-score): 0.258
Neu5Ac(a2-6)GalNAc
  glycan array binding signal (z-score): 1.84
[24]
  glycan array binding signal (z-score): 0.115
[25]
  glycan array binding signal (z-score): -0.313
[26]
  glycan array binding signal (z-score): 2.43
[27]
  glycan array binding signal (z-score): -0.002
